PMP22 txn prim: Cell-based coincidence reporter assay to measure PMP22 gene transcription in S16 Pmp22-F2sN cells - Primary screen. actives 2% (n = 43,000). Potency, µM (doses to about 57.5 µM), inactives show at the highest dose activity change, negative = inhibition, actives largely listed as inhibitors. S16 Pmp22-F2sN Schwann cells, FLuc/NLuc coincidence luminescence, 24 h; active = clear falling dose curves in both reporters; inconclusive = both reporters move, but less clearly or upward; inactive = either reporter flat; the % is the NLuc reporter signal
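Schwann cells carrying the coincidence reporter were exposed to library compounds for 24 h at 37C, then lysed and read for FLuc and, after quenching, NLuc luminescence on a CCD imager.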
mTORC1 inh: Acumen qHTS Assay for Inhibitors of the mTORC1 Signaling Pathway in MEF (Tsc2-/-, p53-/-) Cells: Sytravon | Tsc2-/- p53-/- MEF, phospho-rpS6 immunofluorescence/PI, 24 h | Potency, µM (series often up to 38.3 µM), inactives show top-dose activity change, negative = inhibition, usual class: inhibitors | actives 0.78% (n = 44,000);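 also: plate controls were DMSO for no effect and rapamycin for full effect; nearly all actives have a fitted effect of over 50% in size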
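Readout is phospho-S6 Alexa 488 signal normalized to PI per well, reported as % active cells with thresholds set from rapamycin (7.5 nM) and DMSO controls. Cells: Tsc2-/-, p53-/- MEFs, 24 hrs compound at 37 C; PI cell number serves as viability.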
p53null 32C kill: qHTS Screen for Compounds that Selectively Target Cancer Cells with p53 Mutations: Cytotoxicity of p53 Null Cells at the Permissive Temperature; actives 0.62% (n = 55,000); Potency, µM (doses to about 46.1 µM), for inactives: at the highest dose activity change, negative = cytotoxicity, usual class: cytotoxic; H1299-neo p53 null cells, ATP luminescence, 24 h, 32C;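 also: 0% = DMSO only and -100% = full killing by 100 µM tamoxifen; nearly all actives have a fitted effect of over 55% in size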
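Overnight 37C seeding (600 cells/well) of H1299-neo preceded a 24 hr, 32C exposure to compounds up to 46 uM. ATP levels, read by luminescence after 20 min at RT, indicated surviving cells.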
S16 F2sN tox: Cell viability qHTS assay in S16 Pmp22-F2sN cells | S16 Pmp22-F2sN Schwann cells (luciferase reporters placed in the Pmp22 gene) viability, CellTiter-Glo, 24 h | Potency, µM (highest dose often 57.5 µM), inactives show at the highest dose activity change, negative = cytotoxicity, usual class: cytotoxic | actives 0.48% (n = 43,000); also: nearly all actives have a fitted effect of over 65% in size
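CellTiter-Glo counter-screen, qHTS, 1536-well. Cells: S16(c9) Pmp22-F2sN, 500-1,000/well in DMEM + 10% FBS. Cpd 23 nL pin transfer, 24 h, 37C/5% CO2. Read: luminescence, CCD imager.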
OvCa metastasis: Primary qHTS assay for Inhibitors of ovarian cancer metastasis using an organotypic tumor microenvironment (TME) model. SKOV3ip1-GFP adhesion/invasion on 3D omental model, fluorescence. Potency, µM (titrated, usually from 45.8 µM), for the others: top-dose activity change, negative = inhibition, usual class: inhibitors. actives 0.1% (n = 46,000);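 also: plate controls were DMSO wells for no effect and tomatine positive control wells for full effect; nearly all actives have a fitted effect of over 65% in size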
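Adhesion/invasion was scored as fixed GFP-labeled SKOV3ip1 cell counts (488/509 nm), normalized to DMSO and tomatine controls. Cancer cells in serum-free medium, with four compound doses (0.36-46 umol/L), sat 2 hr at RT then 16 hr at 37 C on a 48 hr fibroblast/mesothelial/ECM culture.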
p53null 39C kill: qHTS Screen for Compounds that Selectively Target Cancer Cells with p53 Mutations: Cytotoxicity of p53 Null Cells at the Nonpermissive Temperature | H1299 p53-null (neo) cells, 39C, ATPlite viability, 24 h | Potency, µM (doses to about 46.1 µM), for the others: at the top dose activity, negative = cell killing, most hits filed as cytotoxic | actives 0.97% (n = 55,000) | AID 904, 2007;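 also: 0% = DMSO only and -100% = full killing by 100 µM tamoxifen; nearly all actives have a fitted effect of over 50% in size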
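Luminescent ATP signal reported cell survival after H1299 lines (neo, p53 null; or p53 A138V) received up to 46 uM compound and 24 hr incubation at 39C.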
Numbers without * were called inactive; i = inactive; ? = inconclusive; . = not tested or not shown. Compounds with a hit are over-represented: about 3% of the library has one in this group of screens. Unless noted, calls follow the shape of the dose curve; as a rule, active = well fitted curve in the direction sought with a large enough effect; inconclusive = small, poorly fitted or top-dose-only effect, or another doubt; inactive = no such curve, though single readings can be large; an effect the other way counts as inactive or inconclusive. Unless noted, % is scaled to controls: 0 for no effect and ±100 for the full control effect; potency is read from the fitted curve at half-maximal effect.

SMILES | PMP22 txn prim | mTORC1 inh | p53null 32C kill | S16 F2sN tox | OvCa metastasis | p53null 39C kill
CCOc1ccc(-c2nc3c(C#N)c[nH]n3c2NC2CCCCC2)cc1 | ? | 1.5% | 7.9% | -22.7% | 0.5% | 7.2%
O=C(Nc1ccccc1F)c1nc(S(=O)(=O)Cc2ccccc2F)ncc1Cl | ? | 1.17µM* | -11.2% | 6.31µM* | 3.16µM* | ?
CC(C)c1cnn2c(NCc3ccccc3)cc(NCCCCCCN)nc12 | . | . | . | . | -29.4% | .
Cc1c(CN2CCN(S(C)(=O)=O)CC2)sc2c(N3CCOCC3)nc(-c3cnc(N)nc3)nc12 | . | . | . | . | -1.9% | .
C[C@@]1(c2cc(-c3cncnc3)c(F)cc2F)CCSC(N)=N1 | . | . | . | . | 11.3% | .
Cc1cccc(Nc2nc(Nc3cccc(C)c3)nc(N3CCOCC3)n2)c1 | ? | 1.17µM* | -5.9% | -22.7% | -15.2% | 1.6%
Cc1oc(-c2cccc(Cl)c2)nc1CN1CCC(C(=O)NCCc2ccc(Cl)cc2)CC1 | -22.0% | -0.5% | -4.0% | 21.8% | 1.9% | -12.9%
Cc1cccc(C(=O)Nc2ccc3nc(SCCOc4ccccc4)sc3c2)c1 | ? | 0.5% | -9.9% | 18.7% | i | -1.2%
CC(C)CCNC(=O)c1cccc(Nc2nc3ccccc3n3nnnc23)c1 | 9.46µM* | ? | -22.6% | 20µM* | ? | ?
CCCCCNC(=O)N1CCC(CN(Cc2ccc(Cl)cc2)Cc2ccc([N+](=O)[O-])s2)C1 (configuration not stated) | . | . | . | . | 12.1% | .
COc1ccc(-c2ccc3ncc4c(c3c2)n(-c2ccc(N3CCNCC3)c(C(F)(F)F)c2)c(=O)n4C)cn1 | . | . | . | . | 9.35µM* | .
Cc1ccc(Nc2c(-c3c[nH]c4ccccc34)nc3ccccn23)cc1 | ? | ? | -26.4% | 3.0% | 3.9% | 14.1µM*
O=C(CSc1nnc(-c2ccc(Cl)cc2)o1)c1ccc([N+](=O)[O-])cc1 | ? | -8.5% | 3.5% | 24.9% | i | 10.9%
Cc1ccc(Cn2c(=O)n(CC3CCC(C(=O)N4CCOCC4)CC3)c(=O)c3sccc32)cc1 (configuration not stated) | 8.6% | 2.6% | -5.5% | 3.9% | -8.5% | 9.6%
CCCCN(C)CC(O)Cn1cc(/C=C/C(=O)c2ccc(OC)c(OC)c2)c2ccccc21 (configuration not stated) | ? | ? | ? | -23.9% | -22.2% | 12.6µM*
CCn1c(-c2nonc2N)nc2cnc(Oc3cccc(NC(=O)c4ccc(OCCN5CCOCC5)cc4)c3)cc21 | . | . | . | . | 13.8% | .
C=C[C@@H]1CN2CCC1C[C@H]2[C@H](O)c1ccnc2ccc(OC)cc12 (some centres not stated) | . | . | . | . | -11.9% | .
Cc1cccc(C(=O)Nc2nc3c(s2)CCCC3)c1 | -17.8% | -5.0% | 12.6µM* | -19.1% | -13.6% | 12.6µM*
Cc1ccn2c(Nc3ccc(C(C)C)cc3)c(-c3cccnc3)nc2c1 | ? | -2.4% | 34.5% | ? | -0.1% | 21.2%
CN1CCc2c(n(Cc3ccc(C(=O)NO)cc3)c3ccccc23)C1 | . | . | . | . | -8.1% | .
O=C1NC(=O)C(=Cc2ccc3nccc(-c4ccncc4)c3c2)S1 | . | . | . | . | -14.6% | .
Cc1ccc(C(=O)Nc2cc3cc(Cl)ccc3oc2=O)cc1 | 6.5µM* | 5.3% | 12.5% | -6.2% | i | -24.6%
FC(F)(F)c1cccc(Nc2c3c(nc4ccc(Cl)cc24)CCC3)c1 | ? | 5.85µM* | ? | ? | -6.0% | ?
CCCN(CCC)CC(O)Cn1cc(/C=C/C(=O)c2ccc(C)cc2)c2ccccc21 (configuration not stated) | ? | -10.1% | ? | ? | ? | ?
CCCCN1C(=O)C(O)(c2c(C)[nH]c3ccccc23)c2ccccc21 (configuration not stated) | 18.9µM* | ? | 5.3% | ? | -8.4% | -10.1%
SMILES | PMP22 txn prim | mTORC1 inh | p53null 32C kill | S16 F2sN tox | OvCa metastasis | p53null 39C kill
CCOC(=O)Cc1c(C)nc2c(-c3ccc(OC)c(OC)c3)c(C)nn2c1C | 13.5µM* | 7.4% | 5.5% | ? | -7.5% | ?
COc1ccc(N(CC(=O)N2CCN(c3cccc(Cl)c3)CC2)S(=O)(=O)c2c(C)noc2C)cc1 | -24.9% | -11.6% | 1.8% | -26.6% | 32.3% | 10µM*
Cc1ccc(N(CC(=O)N2CCN(c3cccc(Cl)c3)CC2)S(=O)(=O)c2c(C)noc2C)cc1 | ? | -8.3% | 12.1% | -19.2% | 3.8% | 8.8%
COC(=O)N[C@H](C(=O)N1CCC[C@@H]1c1ncc(-c2ccc(-c3ccc(-c4cnc([C@@H]5CCCN5C(=O)[C@@H](NC(=O)OC)C(C)C)[nH]4)cc3)cc2)[nH]1)C(C)C | . | . | . | . | -7.9% | .
CC(=O)Nc1nc(C)c(-c2ccc(Cl)c(S(=O)(=O)NCCO)c2)s1 | . | . | . | . | -13.1% | .
CC(C)c1ccc(Nc2c(-c3ccccn3)nc3ccccn23)cc1 | 14.2µM* | -18.7% | 59.5% | 8.91µM* | ? | ?
COc1ccccc1NC(=O)c1cnc(SCC(=O)N2CCOCC2)n(C)c1=O | 10.7µM* | -8.1% | -8.9% | 18.5% | -13.9% | -2.7%
O=c1cc(CN2CCOCC2)occ1OCCCCCSc1ccnc2cc(C(F)(F)F)ccc12 | . | . | . | . | -0.8% | .
CCOc1ccc(CCNC(=O)c2cc3cc4cc(OC)ccc4nc3s2)cc1OCC | ? | -29.5% | -19.4% | -2.8% | i | -4.7%
COc1ccc(S(=O)(=O)Nc2cccnc2Nc2ccc(O)cc2)cc1 | . | . | . | . | 5.9% | .
CN(C)c1nc(Cc2ccc(NC(=O)c3ccc4ccccc4c3)cc2)nc(Cl)c1CC(=O)O | . | . | . | . | -21.1% | .
CCCCNC(=O)CSc1c2c(nc3ccc(Cl)cc13)CCCC2 | ? | ? | 8.3% | 39.8µM* | 3.2% | 136.3%
Cc1cc(C)cc(OC(=O)c2cc(-c3ccc4c(c3)OCCO4)on2)c1 | -9.3% | 1.4% | ? | 4.4% | 4.8% | 31.6µM*
FC(F)(F)c1ccc(C=Cc2nc(COc3ccc(CCCCn4ccnn4)cc3)co2)cc1 | . | . | . | . | 5.1% | .

Screening results: PubChem, National Center for Advancing Translational Sciences (NCATS)
